Source: PubChem (National Center for Advancing Translational Sciences (NCATS))
Rows were chosen to be rich in hits. Some 6.5% of all compounds tested hit in one or more screens of this group.
IL1B secr inh – inhibitors of inflammasome signaling (IL-1 beta secretion); THP-1 LPS/ATP IL-1B secretion, AlphaLISA, 16 h; stronger effect = lower value; activity change, % at 57.5 µM; 360,000 tested, 4.7% active; AID 743279; in the data active means activity change below about -50%; inconclusive means mostly about -30% to -49%; further: on the % scale 0 is the no-effect control and ±100 the full control effect
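THP-1 cells pretreated 1 hr with compounds (up to 57.5 uM final), then stimulated with LPS (250 ng/mL final) plus ATP (1.25 mM final); secreted IL-1B measured by AlphaLISA after 16 hr, decreased signal indicating inhibition.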
HT1080NT lethal – kills 2HG-producing HT-1080-NT fibrosarcoma cells; HT-1080-NT fibrosarcoma viability, CellTiter-Glo ATP luminescence, 48 h; Potency, µM (doses to about 46.1 µM), without a hit: at the top dose activity, negative = less viability, usual class: cytotoxic; 360,000 tested, 1.6% active;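 further: NT is the 2HG producing partner of a matched IDH1 knockdown line; potency means the concentration at half of the fitted maximal effect; 0% = DMSO-treated cells and -100% = media-only wells without cells; nearly all actives have a fitted effect of over 55% in size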
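Viability of the 2HG-overproducing fibrosarcoma line after 48 hours of compound exposure at 37 degrees C was determined by luminescence with CellTiter-Glo, and concentration-effect curves were then fitted and categorized.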
HT1080 IDH1KD tx – HT-1080 IDH1 knockdown cell toxicity (counter line); HT-1080 IDH1 knockdown viability, ATP luminescence, 48 h; Potency, µM (series often up to 46.1 µM), for inactives: top-dose activity, negative = toxicity, usual class: cytotoxic; 360,000 tested, 2% active; AID 686971;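 further: potency means the concentration at half of the fitted maximal effect; 0% = DMSO wells and -100% = cell-free medium wells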
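IDH1KD HT-1080 cells, 750/well, RPMI + 5% FBS; compound pinned after 2 h settling; 48 h, 37 °C; CellTiter-Glo luminescence; % activity normalised to DMSO and no-cell wells; curves fitted, classed by r2 and efficacy.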
HepG2 viability – HepG2 cytotoxicity, counter-screen for TGF-b inhibitors; AID 588856; 410,000 tested, 0.76% active; HepG2 CAGA-GFP viability, ATP luminescence, 18 h; Potency, µM (doses to about 46.1 µM), for inactives: at the highest dose activity change, negative = cytotoxicity, hits mostly cytotoxic; further: potency means the concentration at half of the fitted maximal effect
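CellTiter-Glo luminescence gave cytotoxicity after 18 hours at 37 degrees C. The cells were HepG2 CAGA-GFP in 1% FBS DMEM, stimulated with 500 pg/mL TGF-beta after compound addition. %Activity was normalised to no-cell wells (complete cell-killing) and DMSO (no toxicity), and curves were fitted and classified.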
Giardia killer – kills Giardia lamblia. Giardia lamblia trophozoite viability. activity change, % at 7.66 µM, hits read low. 340,000 tested, 0.15% active; in the data active means activity change below about -80%; inconclusive means between about -30% and that limit;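 further: parasites exposed to compound for two days anaerobically before the ATP read; on the % scale 0 is the no-effect control and ±100 the full control effect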
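Anaerobic 48 hrs incubation at 37 deg C of 100 trophozoites/well with test compounds; ATPLite 1-Step luminescence, 15-30 min RT, reports cellular ATP as viability.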
TGFb SMAD3 inh – blocks TGF-b signaling. Potency, µM (top dose mostly 46.1 µM), inactives show at the top dose activity, negative = inhibition, usual class: inhibitors. HepG2 CAGA-GFP TGF-b/SMAD3 reporter, GFP fluorescence, 18 h; TGF-beta stimulated, 500 pg/mL final. 410,000 tested, 1.2% active; further: potency means the concentration at half of the fitted maximal effect; on the % scale 0 is the no-effect control and ±100 the full control effect; nearly all actives have a fitted effect of over 65% in size
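HEPG2 CAGA-GFP, 1000 cells/well; 2 h settle, 37 C; cpd via pin tool; TGF-b 500 pg/mL final; 18 h, 37 C; GFP imaging ex488/em500-530; %Activity normalised to -TGF-b and +DMSO controls; CRC fit, curve class.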
Starred values were filed as active, the others as inactive; u = inconclusive; x = no result shown; [ ] = another dose, or the depositor's remark. Unless noted, the call rests on the fitted dose curve; in most records, active means well fitted curve in the direction sought with a large enough effect; inconclusive means small, poorly fitted or top-dose-only effect, or another doubt; inactive means no such curve, though single readings can be large; an effect the other way counts as inactive or inconclusive.

SMILES	IL1B secr inh	HT1080NT lethal	HT1080 IDH1KD tx	HepG2 viability	Giardia killer	TGFb SMAD3 inh
CC1CCCCC1NC(=O)COC(=O)c1c2c(nc3ccccc13)/C(=C/c1ccco1)CC2 (configuration not stated)	-15	-6%	-6%	1%	14	-13%
COc1cc(CNCCNC(=O)c2nonc2N)ccc1OCc1ccc(Cl)cc1	-95*	u	16µM*	-78%	2	u
Cc1ccc2c(=O)cc(C(=O)Nc3nc4ccc(Cl)cc4s3)oc2c1C	x	x	x	-4%	x	2%
CCCC1(CCC)NC(=O)N(CC(=O)Nc2cccc(OC)c2)C1=O	-2	-4%	-1%	3%	5	-2%
Cc1ccc(CNC(=O)CSc2ccsc2[N+](=O)[O-])cc1	u	-9%	-23%	-7%	-88*	-4%
O=C(NC1CCN(Cc2ccccc2)CC1)c1cccc(NS(=O)(=O)c2ccc(Br)cc2)c1	u	-17%	-12%	-39%	7	u
COc1ccc(-c2nc3ccc(C)cn3c2NCc2ccccc2)cc1SC1CCCCC1	0	u	u	-81%	3	20µM*
Cc1ccc(NCc2cccc(B(O)O)c2)cc1	-95*	-2%	-16%	-35%	18	9%
COC(=O)[C@@]12C[C@@H](CC(=O)NCc3cccc(C(F)(F)F)c3)C(=O)N(Cc3ccc4c(c3)OCO4)C1=CCC(C)(C)C2	-71*	13µM*	21µM*	x	x	x
CC(C)(C)c1ccc(OCCCCCCN2CCNCC2)cc1	-80*	u	23µM*	-173%	-4	u
CCOc1ccc(CN2C(=O)c3ccccc3Sc3ccc(C(=O)NCc4ccc(C)cc4)cc32)cc1	x	x	x	-9%	4	8%
O=C(CCl)N1N=C(c2cccs2)CC1c1ccco1 (configuration not stated)	-100*	5.2µM*	4.1µM*	-89%	19	11µM*
Cc1ccc(-n2cc(CN(C)Cc3ncc[nH]3)c(-c3cccc(C)c3)n2)cc1	-81*	18µM*	18µM*	-24%	-12	u
O=C1C=C(/C=C/c2ccccc2)C[C@@H](c2ccc(F)cc2)C1	-13	0%	2%	-14%	-4	u
Cc1c(-c2ccccc2)c(-c2ccc(OCCN(C)C)cc2)n2ccccc12	-59*	-7%	-20%	-9%	-14	5%
O=C(Nc1cccc(F)c1)C1CCCN(S(=O)(=O)c2cnc[nH]2)C1 (configuration not stated)	0	21%	25%	10%	-23	6%
O=C(NC(=S)NCCN1CCOCC1)c1cccc(Cl)c1	4	25µM*	u	2%	8	-20%
C[n+]1c2n(c3ccccc31)N=C(c1ccc(Br)cc1)CS2	-89*	u	13µM*	-33%	7	-19%
COC(=O)c1ccccc1NC(=O)c1cc[n+](C)cc1	6	-2%	2%	5.6µM*	-7	0%
O=C(c1cccc2ccccc12)C1CCCN(C(=O)CCCn2cncn2)C1 (configuration not stated)	-2	-3%	-10%	-45%	2	6%
CC1(C)COC(Cn2c3ccccc3c3ccccc32)O1 (configuration not stated)	48	-14%	23µM*	18%	-22	-13%
CCC(c1ccccc1)C(CC)c1cc(O)c(O)c(O)c1 (configuration not stated)	-78*	u	u	-48%	57	u
Cc1cc(N/N=C/c2ccccc2O)c2ccccc2n1	-63*	0%	-11%	-39%	-24	u
CCCCOC(=O)Nc1ccc(C(C)C)cc1	-60*	17%	12%	-14%	-19	-1%
O=C(/C=N/O)Nc1ccc2sc3ccccc3c2c1	-100*	u	u	-66%	-1	-29%
